40 sequences from the supplement of paper PMC6555819 can be followed below.

For one assay, the system named is RXRa DBDmut IVT, anti-RXR (DBD mutation: RXRa K156A/R161A, NR concentration 90 nM). Description: PBM binding z-score (relative to random genomic background probes); higher = stronger binding; sequences stand for … in GC…GCGATTGACAGCGTAGAATGAAGG
The method, boiled down: (§1)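 Each nuclear receptor dimer, without ligand, was incubated for 1 h on custom Agilent 4×180K protein-binding microarrays. Binding was detected with antibodies against each partner (one per run), and scanned fluorescence was regression-normalized. The binding z-scores are referenced to random human genomic background probes.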
GCTAGCAGGCCATTTGGGTAACTCAATGACGGGC came in with a PBM binding z-score of -0.499.
Sequence TCATATAGGTAAATGTTAGGTGAAAGTCCGATCT returned a PBM binding z-score of 2.12.
Still for that read-out and setting: the value for ATCTCTAGGTAACCGAGTTCAGTGAATGCCGAAC was 1.39; that for TCAGACAGGTGAATGTAACTCAGGTACGCAGTCG was 1.01; that for AGAATTAGGTTATTAAGATCAGGGAATTGCGGTC was 0.599.
On the same count and under the same terms, the value for TCTCGGAGCACACGAAAGGTCAGAGCTCGACATC was 0.437.
TCATATGGGTAAATGCTAGGTGAAAGTCCGATCT showed a PBM binding z-score of 0.923.
ATATGTAGGTTAAGGGTGATTCAGGTTGGTTCGC returned a PBM binding z-score of 0.792.
Same read-out and setting: for TGAATGAGGTTATAAGATTAGGGAACGTTGCAAA the value was 0.551; for TCTGTTAGGTCAGTTGGTCAGCTAACGAGCTGCC, 1.33.
The sequence GCTAGCGGGCCATTTGGGTCACTCAATGACGGGC came in with a PBM binding z-score of -0.841.
The same measure, in the same setting: for CAAACTAGGTCACCAAAGGTCAAAGTCGAATGAC the value was 2.57; for TTACCAAGGTGAAAGGTAGTTGATGCACGCCTTG, 0.0303.
The sequence TCGAGTAGGTGACCAATGGGGCATTCAGCTTTCT yielded a PBM binding z-score of -0.0137.
On the same count and under the same terms, the value for CTTACTGGGCCACGAAAGGTCATTGATTCAGTGA was 1.19; that for ATATGTAGGTTAGCTTGGGTCATTCAGACTAGGC was 0.678; that for CCTTACGGGTCAAGGTGATAGCACGGGTGGTACG was 0.497.
On the same count and under the same terms, the value for GCTTGTAGATCAAGGTTCAGAAAGACTAAGCTAA was 1.09; that for TCACCAAGGTGAAGGTCGTTGATCCCTCTGTAGA was 0.927; that for TAGCCTAGGTCATGGGACAGTATACCACGCGAAC was 0.981.
The same measure, in the same setting: the value for CCTTGCAGGCCAATCTGGGTCACTCAAGGCTTGA was 0.233.
As for TATACAGGGTCAAAGGCCAGGGTACGAATGTCGA, the PBM binding z-score was determined as 2.73.
On the same count and under the same terms, for CAAACTAGGTCACCGGAAGGTCAAAGACCGCATG the value was 1.49; for CATACAGGGTCAGCTAGACCAGAGTAGGGACGGC, 1.59.
In the case of TCTAGTTGGTCACAGAGGTCACACACGACGGGTA, the PBM binding z-score worked out at 1.63.
Same read-out and setting: the value for CCTAATGGGCCAAAGGTCATTGATTCCAATGCTC was 1.72; that for TAGCCTAGGTCATTGGGCCAGGATAGTACGCATC was 1.25; that for TCTAGCAGGCCAGAGGCTCACTCAAGAGGTACGG was -0.462.
The same measure, in the same setting: the value for AGATGTAGGTTACATCCGGGTCATTCAGGCTATG was 0.74; that for GCTATTAGTTGAAAGGGCAGCCGAATGATTCTCG was 0.695; that for TAGCCTAGGTCATTTAGGGGCCAGTATAGAAAGC was 1.98.
On the same count and under the same terms, for CCAGACAGGTGAAGGGTAACTCAGTCTGGTACGC the value was -0.69; for ATCGAAAGGTCGTGAGGCGAGTATACAGAAAGGC, 1.28.
As for CGTGCAAGGTCATAGGAGGTCAGTGAAGACAGAT, the PBM binding z-score amounted to 4.08.
In turn, TCATATAGGTAAAGGTGTAAGTCGAACGATATGA gave a PBM binding z-score of 0.642.
In turn, TCTTTTAGATCAATAGAGGTTAAGAAAGTGCGCT showed a PBM binding z-score of 0.967.
As for ATCTCTAGGTAAAGATAGTCCAGTGAATGCAAAT, the PBM binding z-score is 0.0705.
In turn, TCAAGTAGGTTAGTCGGGGCATTCAGCCAACATA had a PBM binding z-score of 1.46.
Turning to ATATGTAGGTTAAGGGTCAGTCAGGTTGGTTCGC, the PBM binding z-score is 1.4.
Sequence CCTTACGGGTCACTCCAGGATATAGCATCGGAGT gave a PBM binding z-score of 1.43.

The test system of another assay is RXRa homodimer (NR concentration 180 nM). Described as above. In short, it runs like this:
as §1
For the sequence GCTAGCAGGCCATTTGGGTAACTCAATGACGGGC, the PBM binding z-score is -0.0687.
The sequence TCATATAGGTAAATGTTAGGTGAAAGTCCGATCT returned a PBM binding z-score of 1.09.
ATCTCTAGGTAACCGAGTTCAGTGAATGCCGAAC: the PBM binding z-score came to 0.704.
Turning to TCAGACAGGTGAATGTAACTCAGGTACGCAGTCG, the PBM binding z-score was 0.802.
In the case of AGAATTAGGTTATTAAGATCAGGGAATTGCGGTC, the PBM binding z-score worked out at 0.275.
The same measure, in the same setting: for TCTCGGAGCACACGAAAGGTCAGAGCTCGACATC the value was 3.98; for TCATATGGGTAAATGCTAGGTGAAAGTCCGATCT, 0.517.
On the same count and under the same terms, the value for ATATGTAGGTTAAGGGTGATTCAGGTTGGTTCGC was 1.62; that for TGAATGAGGTTATAAGATTAGGGAACGTTGCAAA was 1.87; that for TCTGTTAGGTCAGTTGGTCAGCTAACGAGCTGCC was 1.19.
Regarding GCTAGCGGGCCATTTGGGTCACTCAATGACGGGC, the PBM binding z-score was 0.742.
Take CAAACTAGGTCACCAAAGGTCAAAGTCGAATGAC: the PBM binding z-score amounted to 7.91.
TTACCAAGGTGAAAGGTAGTTGATGCACGCCTTG gave a PBM binding z-score of 1.67.
Turning to TCGAGTAGGTGACCAATGGGGCATTCAGCTTTCT, the PBM binding z-score stood at 0.185.
In the case of CTTACTGGGCCACGAAAGGTCATTGATTCAGTGA, the PBM binding z-score was determined as 5.84.
ATATGTAGGTTAGCTTGGGTCATTCAGACTAGGC: the PBM binding z-score is 1.89.
The same measure, in the same setting: the value for CCTTACGGGTCAAGGTGATAGCACGGGTGGTACG was 5.2; that for GCTTGTAGATCAAGGTTCAGAAAGACTAAGCTAA was 0.62; that for TCACCAAGGTGAAGGTCGTTGATCCCTCTGTAGA was 2.01.
Turning to TAGCCTAGGTCATGGGACAGTATACCACGCGAAC, the PBM binding z-score came to 3.62.
CCTTGCAGGCCAATCTGGGTCACTCAAGGCTTGA yielded a PBM binding z-score of 0.742.
In the case of TATACAGGGTCAAAGGCCAGGGTACGAATGTCGA, the PBM binding z-score worked out at 7.42.
On the same count and under the same terms, the value for CAAACTAGGTCACCGGAAGGTCAAAGACCGCATG was 6.27.
CATACAGGGTCAGCTAGACCAGAGTAGGGACGGC: the PBM binding z-score amounted to 4.3.
The sequence TCTAGTTGGTCACAGAGGTCACACACGACGGGTA had a PBM binding z-score of 6.43.
Regarding CCTAATGGGCCAAAGGTCATTGATTCCAATGCTC, the PBM binding z-score stood at 7.11.
On the same count and under the same terms, the value for TAGCCTAGGTCATTGGGCCAGGATAGTACGCATC was 2.67.
TCTAGCAGGCCAGAGGCTCACTCAAGAGGTACGG had a PBM binding z-score of -0.277.
Take AGATGTAGGTTACATCCGGGTCATTCAGGCTATG: the PBM binding z-score amounted to 3.33.
On the same count and under the same terms, the value for GCTATTAGTTGAAAGGGCAGCCGAATGATTCTCG was 0.636.
On the same count and under the same terms, for TAGCCTAGGTCATTTAGGGGCCAGTATAGAAAGC the value was 2.63.
Turning to CCAGACAGGTGAAGGGTAACTCAGTCTGGTACGC, the PBM binding z-score came out at 0.751.
As to ATCGAAAGGTCGTGAGGCGAGTATACAGAAAGGC, the PBM binding z-score was 5.34.
Turning to CGTGCAAGGTCATAGGAGGTCAGTGAAGACAGAT, the PBM binding z-score came out at 7.22.
Same read-out and setting: for TCATATAGGTAAAGGTGTAAGTCGAACGATATGA the value was 0.621; for TCTTTTAGATCAATAGAGGTTAAGAAAGTGCGCT, 1.58; for ATCTCTAGGTAAAGATAGTCCAGTGAATGCAAAT, 0.108.
The same measure, in the same setting: for TCAAGTAGGTTAGTCGGGGCATTCAGCCAACATA the value was 0.586.
On to ATATGTAGGTTAAGGGTCAGTCAGGTTGGTTCGC, for which the PBM binding z-score is 4.19.
CCTTACGGGTCACTCCAGGATATAGCATCGGAGT had a PBM binding z-score of 4.06.
